The list is not random: actives were taken first. Their share in the collection is about 8.5%.
NPSR antag = blocks cAMP signaling of the human neuropeptide S receptor; Potency, µM (titrated, usually from 38.3 µM), inactives show at the top dose activity change, negative = inhibition, usual class: inhibitors; 1% of 220,000 active; AID 1461; CHO-NPSR cells, cAMP TR-FRET, antagonist mode; Q6W5P4; note: potency is the fitted concentration of half-maximal effect; nearly all actives have a fitted effect of over 50% in size
Target sequence (Q6W5P4 whole entry, looked up): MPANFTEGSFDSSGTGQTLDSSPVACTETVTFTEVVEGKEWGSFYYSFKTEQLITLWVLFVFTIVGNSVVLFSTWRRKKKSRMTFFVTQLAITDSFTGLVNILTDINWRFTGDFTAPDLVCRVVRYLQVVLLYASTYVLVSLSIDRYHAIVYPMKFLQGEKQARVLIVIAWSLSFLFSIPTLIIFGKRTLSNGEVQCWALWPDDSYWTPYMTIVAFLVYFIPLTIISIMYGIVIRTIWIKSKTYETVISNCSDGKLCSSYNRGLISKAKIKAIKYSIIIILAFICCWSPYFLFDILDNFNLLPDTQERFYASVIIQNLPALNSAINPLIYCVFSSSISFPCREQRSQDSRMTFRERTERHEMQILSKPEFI
ALDH1A1 inh = ALDH1A1 (human) enzyme inhibition | 7.3% of 220,000 active | Purified ALDH1A1, NADH fluorescence, propionaldehyde substrate | Potency, µM (doses to about 75.3 µM), inactives show top-dose activity, negative = inhibition, hits mostly inhibitors | P00352 | AID 1030; active = well fitted inhibition curve with a large enough effect, not every such curve was filed as active; inconclusive = small, poorly fitted or top-dose-only effect, or another doubt; inactive = no such curve, though single readings can be large or run the other way;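 note: potency is the fitted concentration of half-maximal effect; plate controls were no enzyme wells and a reference inhibitor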
Sfp inh = inhibitors of Bacillus subtilis Sfp phosphopantetheinyl transferase; Q9F4F7; Biochemical Sfp PPTase activity, qHTS; Potency, µM, without a hit: largest response in the series, negative = inhibition, usual class: inhibitors; 3.5% of 310,000 active; AID 1490;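 note: the enzyme is Sfp with the accession as filed and its product quenches rhodamine fluorescence; potency is the fitted concentration of half-maximal effect; 0% = enzyme reaction without inhibitor and -100% = no enzyme wells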
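Compounds were incubated with enzyme (final 15 nM) for 15 min at room temperature before substrate addition started the reaction. Fluorescence at 525 nm excitation, 598 nm emission was recorded immediately and after 30 minutes.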
RGS12 GoLoco inh = inhibitors of human Gai1-RGS12 GoLoco interaction (red fluorophore) | P63096 | Gai1:RGS12 GoLoco peptide FP, rhodamine, 10 min | Potency, µM (top dose mostly 61.6 µM), for the others: top-dose activity, negative = inhibition, actives largely listed as inhibitors | 0.44% of 230,000 active; active = well fitted inhibition curve with a large enough effect, not every such curve was filed as active; inactive = no such curve, though single readings can be large or run the other way; note: potency is the fitted concentration of half-maximal effect; nearly all actives have a fitted effect of over 30% in size
KDM4E inh = JMJD2E (human) inhibition. B2RXH2. JMJD2E catalytic domain, FDH-coupled NADH fluorescence (FDH is formaldehyde dehydrogenase). Potency, µM (titrated, usually from 57.1 µM), inactives show at the highest dose activity change, negative = inhibition, most hits filed as inhibitors. 1.6% of 230,000 active. AID 2147; active = well fitted inhibition curve with a large enough effect, not every such curve was filed as active; inconclusive = small, poorly fitted or top-dose-only effect, or another doubt; inactive = no such curve, though single readings can be large or run the other way;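 note: potency is the fitted concentration of half-maximal effect; 0% = wells with enzyme and -100% = buffer wells without enzyme; nearly all actives have a fitted effect of over 50% in size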
Target sequence (B2RXH2 1-337 limits assumed): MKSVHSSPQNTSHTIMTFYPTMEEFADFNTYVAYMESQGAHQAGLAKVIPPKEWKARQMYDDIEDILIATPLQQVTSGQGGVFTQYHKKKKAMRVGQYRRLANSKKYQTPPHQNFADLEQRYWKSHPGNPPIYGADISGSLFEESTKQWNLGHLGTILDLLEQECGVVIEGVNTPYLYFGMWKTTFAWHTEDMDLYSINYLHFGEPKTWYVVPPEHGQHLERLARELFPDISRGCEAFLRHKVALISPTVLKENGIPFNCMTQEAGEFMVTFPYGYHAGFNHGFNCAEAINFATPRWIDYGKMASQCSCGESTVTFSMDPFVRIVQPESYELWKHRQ
Coupling enz = counter-screen for Giardia aldolase inhibitors: coupling enzyme system | coupling enzyme system counterscreen, AmpLite Red fluorescence | activity change, negative = inhibition, % at 58.2 µM, hits read low | 0.67% of 290,000 active | AID 2472; in the data active = activity change below about -30%
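Coupling enzymes only (glyceraldehyde-3-phosphate) + compound, at 57.5 uM final, 10 min RT; add substrate/coupling/AmpLite Red mix, 20 min RT; fluorescence ex 525/em 598 nm. Actives flag coupling-system interference.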
Numbers without * were called inactive; u = inconclusive; x = not tested or not shown; ! = not active in a repeat; [ ] = dose if it differs, or a comment. Unless noted, calls come from the whole dose curve; as a rule, active = well fitted curve in the direction sought with a large enough effect; inconclusive = small, poorly fitted or top-dose-only effect, or another doubt; inactive = no such curve, though single readings can be large; an effect the other way counts as inactive or inconclusive. Unless noted, % is set by controls: 0 for no effect and ±100 for the full control effect.

SMILES	NPSR antag	ALDH1A1 inh	Sfp inh	RGS12 GoLoco inh	KDM4E inh	Coupling enz
N#CN=C1SCCN1Cc1ccc(Cl)nc1	x	x	7%	x	x	0
O=[N+]([O-])c1ccc(CN2CCN(c3ccc(Cl)cc3)CC2)o1	x	x	79µM*	x	x	-7
O=C1NC(=O)N(c2ccc(F)cc2)C(=O)/C1=C/c1ccsc1	-21%	u	u	17%	-1%	0
CC1CC2CCC(O2)C(C)C(=O)OC(C)CC2CCC(O2)C(C)C(=O)OC(C)CC2CCC(O2)C(C)C(=O)OC(C)CC2CCC(O2)C(C)C(=O)O1 (stereo unspecified)	x	x	8%	x	x	0
COC(=O)c1ccc(N2C(=O)CC(N3CCC(n4c(=O)[nH]c5ccccc54)CC3)C2=O)cc1 (stereo unspecified)	0%[46.1 µM]	10µM*	0%	16%	6%	3
CC1=CCCC2C1(C)CCC(C)C2(C)CC/C(C)=C/C[n+]1cn(C)c2c(N)ncnc21 (stereo unspecified)	x	18µM*	-25%	-2%	-6%	0
COC1=CC(=O)OC(/C=C/c2ccccc2)C1 (stereo unspecified)	3%	-2%	-9%	-1%	4%	-3
CC(C)n1c(=O)c(C=Nc2ccc(S(N)(=O)=O)cc2)c(O)n(Cc2ccco2)c1=O	4%	-7%	16%	81%	u	4
C[C@@H]1[C@@H](C)N1C[C@H](O)Cn1ccnc1[N+](=O)[O-] (stereo partly specified)	x	11%[13.5 µM]	x	4%[14.2 µM]	x	x
C(=NC1CCCCC1)=NC1CCCCC1	x	-8%	x	8%	x	x
CN1C(=O)/C(=C\c2ccc(Br)s2)C(=O)NC1=S	x	x	40µM*	x	x	2
C[C@H]1C[C@H](C)C(=O)[C@@H]([C@H](O)CC2CC(=O)NC(=O)C2)C1	x	0%	17%	-2%	9%	0
CCCCn1c(O)c(C=NCCCn2ccnc2)c(=O)[nH]c1=O	-8%[46.1 µM]	18µM*	-12%	-10%	15%	3
N#CC(C#N)=Cc1ccc(-c2ccccc2F)o1	-1%	8.9µM*	-6%	4%	-5%	2
CCOC(=O)c1ncn2c1CN(C)C(=O)c1cc(N=[N+]=[N-])ccc1-2	x	u	12%	-6%	-4%	-4
O=C1NC(=O)N(c2ccc(Br)cc2)C(=O)/C1=C/c1ccsc1	-17%	u	32µM*	30%	-9%	2
CCOC(=O)N(c1ccccc1)P1(=S)OCCO1	-8%[46.1 µM]	u	40µM*	6%	3%	-1
C=C(C)[C@H]1[C@H]2OC(=O)[C@@H]1[C@]1(O)C[C@H]3O[C@]34C(=O)O[C@H]2[C@@]14C	x	8%[20.9 µM]	11%	1%[21.6 µM]	4%[25.5 µM]	-1
O=[N+]([O-])c1ccc(NCc2ccccc2)c2nonc12	-19%	-4%	15%	3.2µM*	-3%	-12
[O-]/[N+](=N\O)c1ccccc1	x	10µM*	x	-38%	x	x
COC(=O)NC(=S)Nc1ccccc1NC(=S)NC(=O)OC	x	10µM*	32µM*	-7%	-7%	-1
Oc1cccc[c]1[Hg][Cl]	x	x	0.14µM*	x	x	x
CC(=O)O[C@@H]1C[C@@]2(C)C(c3ccoc3)C[C@H]3O[C@]32[C@]2(C)C(=O)C(O)=C3C(C)(C)C(=O)C=C[C@]3(C)C12 (stereo partly specified)	x	1%	-6%	-28%	-1%	1
Cc1ccc(N2C(=O)NC(=O)/C(=C/C=C/c3ccco3)C2=O)cc1	-53%	u	50µM*	23%	-22%	2
CCn1c(N)c(C(=O)NC)sc1=S	-10%[46.1 µM]	2.8µM*	2.2µM*	-14%	u	-2
SMILES	NPSR antag	ALDH1A1 inh	Sfp inh	RGS12 GoLoco inh	KDM4E inh	Coupling enz
C=C1CC[C@H](O)C/C1=C/C=C1\CCC[C@]2(C)[C@@H]([C@H](C)CCCC(C)C)CC[C@@H]12	x	u	17%	-4%	x	1
COC1=CC(=O)OC(CCc2ccccc2)C1 (stereo unspecified)	x	-9%	x	0%	x	x
C[C@@H](CO)NC(=O)[C@@H]1C=C2c3cccc4[nH]cc(c34)C[C@H]2N(C)C1	x	u	21%	-14%	u	-18
CN1C(=O)N(C)C(=O)C2(Cc3ccccc3N3CCOCC32)C1=O (stereo unspecified)	-5%[46.1 µM]	20µM*	20%	-13%	10%	0
O=C1NC(=O)N(Cc2ccccc2Cl)C(=O)/C1=C/N1CCOCC1	-8%[46.1 µM]	-11%	10µM*	14%	-7%	5
CC(C)c1ccc(-n2c(O)c(/C=N/NC(=O)c3ccncc3)c(=O)[nH]c2=O)cc1	15%	u	6%	6%	u	12
COc1c2ccoc2cc2oc(=O)ccc12	x	20µM*	5%	2%	u	-2
CCN1CCN(S(=O)(=O)c2ccc(Cl)nc2)CC1	3%[46.1 µM]	25µM*	7%	-10%	2%	4
COC(=O)[C@@H]1[C@@H]2C[C@H]3c4[nH]c5cc(OC)ccc5c4CCN3C[C@@H]2C[C@H](OC(=O)/C=C\c2cc(OC)c(OC)c(OC)c2)[C@H]1OC	x	u	-15%	3%[21.6 µM]	u	-3
c1ccc(N2CC3(CCNCC3)C2)nc1	x	u	-22%	9%	x	1
O=c1[nH]c(=O)n(Cc2ccccc2)c(O)c1C=NCCN1CCNCC1	10%[46.1 µM]	16µM*	u	-9%	-2%	7
CN1C(=O)NC(=O)/C(=C/c2ccc(C(=O)O)cc2)C1=O	17%	x	45µM*	1%	-10%	0
CN1C(=O)C(Cc2c[nH]c3ccccc23)C(=O)N(C)C1=O	3%[46.1 µM]	14µM*	40µM*	-83%	u	-15
COP(=S)(OC)SCN1C(=O)c2ccccc2C1=O	10%[46.1 µM]	u	35µM*	11%	-9%	3
CC[C@@H]1[C@@H]2Cc3ccc(O)cc3[C@@]1(CC)CCN2C	x	6%[13.5 µM]	x	1%[14.2 µM]	x	x
CC(C)c1cc2c(c(O)c1O)[C@]1(C(=O)O)CCCC(C)(C)C1CC2 (stereo partly specified)	x	16µM*	-108%	-9%	13µM*	-15
Nc1nnnn1CCO	x	0%[13.5 µM]	x	1%[14.2 µM]	x	x
C/C=C/C=O	x	-2%	x	-10%	x	x
CC1=CC(=O)c2c(O)cccc2C1=O	x	16µM*	35µM*!	-8%	8.9µM*	-48*
Cn1cc(C(=O)c2ccccc2)c2ccccc21	-5%[46.1 µM]	-10%	15%	5%	-2%	-1
O=c1cc(-c2ccc(O)c(O)c2)oc2cc(O)cc(O)c12	-12%	20µM*	u	5%	13µM*	-3

Bioassay records deposited in PubChem by National Center for Advancing Translational Sciences (NCATS).
